# High-throughput results (PubChem)
# D2 PAM-1: potentiates the human D2 dopamine receptor allosterically; P14416; actives 0.23% (n = 360,000); potentiation, % (test concentration not listed); AID 624464; DiscoveRx D2 beta-arrestin cells, luminescence, 90 min; 100% = 57 uM dopamine signal; in the data active = potentiation above about 50%
# Target sequence (P14416 whole entry, looked up): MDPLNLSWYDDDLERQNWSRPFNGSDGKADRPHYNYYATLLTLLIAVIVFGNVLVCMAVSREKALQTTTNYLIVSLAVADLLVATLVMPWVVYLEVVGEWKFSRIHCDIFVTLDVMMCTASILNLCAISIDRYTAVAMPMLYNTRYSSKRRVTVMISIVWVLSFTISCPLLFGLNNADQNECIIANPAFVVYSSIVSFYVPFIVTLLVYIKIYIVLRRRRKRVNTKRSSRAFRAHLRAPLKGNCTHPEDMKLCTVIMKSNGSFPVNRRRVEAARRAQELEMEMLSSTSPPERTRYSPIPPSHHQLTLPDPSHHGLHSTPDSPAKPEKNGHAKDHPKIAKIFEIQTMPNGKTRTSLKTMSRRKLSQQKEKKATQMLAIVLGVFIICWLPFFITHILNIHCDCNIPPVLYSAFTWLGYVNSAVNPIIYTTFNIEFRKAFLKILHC
#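 PathHunter beta-arrestin assay in DiscoveRx D2 cells. Compounds were added with an EC20 of dopamine (50 nM final) for 90 min at 37 deg C. Luminescence was read 1 h after detection reagent, with 57 uM dopamine as the EC100 control.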
# D2 ag-1: D2 dopamine receptor (human) agonism. P14416. HEK293 T-REx D2 cells, calcium flux agonist mode. activation, % at 2 µM. actives 0.53% (n = 340,000);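 active = activation over 3 SD above normal in the single-dose calcium agonist read, cut at about 30% in these data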; also: 0% is about no effect
#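 Tetracycline-induced HEK293 Trex cells with D2 receptor force-coupled to calcium signaling, plated overnight at 30 C and loaded with no-wash calcium dye. Calcium flux read kinetically for 180 s after compound addition; responses flag agonists.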
# D2 antag: antagonists of human D2 dopamine receptor | HEK293 TREx D2 cells, calcium flux, dopamine EC80 | inhibition, % at 10 µM | actives 2% (n = 340,000); in the data active = inhibition above about 30%; inactive = below that, where a call was filed; also: 0% is about no effect
#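 HEK293 T-REx D2 cells, tet-induced, calcium dye no-wash. Cpd pintool add, 180 s kinetic, then EC80 DA, 180 s kinetic. Ca flux read.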
# D2 ag-2: agonists of human D2 dopamine receptor (beta-arrestin); P14416; DiscoveRx PathHunter D2 beta-arrestin, luminescence, 90 min; 100% = 57 uM dopamine signal; activation, % (no concentration beside the values); actives 0.084% (n = 360,000); AID 624465; in the data active = activation above about 40%
#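 DiscoveRx PathHunter D2 beta-arrestin cells (2,100/well) attached overnight, then compound-stimulated 90 min at 37 C in HBSS/10 mM HEPES/0.1% Tween-20 buffer; beta-galactosidase complementation read by luminescence after 1 h at ambient temperature. Dopamine 57 uM final (EC100) as control.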
# D2 PAM-2: D2 dopamine receptor (human) potentiation | P14416 | HEK293 T-REx D2, calcium flux, EC20 dopamine potentiation | potentiation, % at 10 µM | actives 0.34% (n = 340,000);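 active = potentiation over 3 SD above the plate norm, cut at about 30% in these data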; also: 0% is about no effect
#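 Potentiation of an EC20 dopamine calcium response measured kinetically over 180 s, after a preceding 180 s compound-only read flagging agonists. Cells: inducible Hek293 Trex D2 line, 4000/well, cultured overnight at 30 C before dye loading.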
# Active calls of the source: *; nt = not tested or not shown. A selection: hits, their analogues and other compounds. The true share with any hit is near 2.4%.
SMILES,D2 PAM-1,D2 ag-1,D2 antag,D2 ag-2,D2 PAM-2
Cc1ccc(CCNC(=O)c2ccc(CS(=O)(=O)c3ccccc3C)o2)cc1,-14.9,-0.1,-10.3,-1.9,47.1*
N#Cc1cccc(NC(=O)Nc2cccs2)c1,-22.5,0.5,1.0,2.9,-1.1
CC(C)Oc1ccccc1-c1nc(SCC(=O)c2ccc(F)cc2)n[nH]1,nt,0.6,nt,nt,-2.0
CCOC(=O)Cc1ccc2sc(-c3ccccc3)nc2c1,-5.6,-1.0,32.2*,1.8,5.4
COc1ccc(C(CNC(=O)COc2ccccc2C)N2CCCCC2)cc1 (stereo not drawn),-30.2,0.1,14.2,-2.6,-25.0
COc1cc(CNCCCN2CCOCC2)cc(Br)c1OCc1ccc(Cl)cc1,2.5,3.2,-1.6,4.2,-5.9
O=C(N1CCOCC1)N1CCC(n2nnc3cc(F)ccc32)CC1,-23.5,nt,nt,-1.6,0.8
Fc1cccc(Cl)c1C1SCc2nc3ccccc3n21 (stereo not drawn),-6.9,nt,nt,-4.7,nt
COC(=O)C1(C(F)(F)F)N=C(C(F)(F)F)Nc2ccc(Cl)cc21 (stereo not drawn),-9.7,nt,nt,2.3,nt
CC(C)CCOC(=O)C1C2C=CC3(CN(Cc4cccs4)C(=O)C13)O2 (stereo not drawn),-1.6,-0.6,33.2*,2.1,0.3
CN(C)C(CNC(=O)c1cccc(C(F)(F)F)c1)c1ccco1 (stereo not drawn),-5.9,0.3,31.3*,-5.3,-33.3
COc1ccc(NC2=C(C(C)=O)C(c3ccc(N(C)C)cc3)C(C(C)=O)C(C)(O)C2)cc1 (stereo not drawn),50.8*,-0.4,-1.4,-3.6,1.4
C/C(=N\Nc1cccc([N+](=O)[O-])c1)c1cc(F)ccc1O,-15.8,-1.3,35.1*,-11.7,18.1
Cc1ccc(N2C(=O)C(CC(=O)Nc3ccc(F)cc3)N(CCC3=CCCCC3)C2=O)cc1 (stereo not drawn),nt,0.0,nt,nt,-21.3
C=CCN1C=CC(=CC=C(C#N)C#N)C=C1,-17.1,53.2*,7.1,0.1,5.7
CCOc1ccc2[nH]c(=O)c(CN(CCO)C(c3nnnn3C3CCCCC3)C(C)C)cc2c1 (stereo not drawn),8.8,0.3,34.8*,2.4,-5.2
CCCCSCCCNC(=O)c1ccc2c(c1)N(CC)C(=O)c1ccccc1S2=O (stereo not drawn),-20.3,0.6,30.3*,-1.7,-27.8
COc1cc(/C=C2\SC(=S)N(NC(=O)c3ccc(O)cc3)C2=O)ccc1O,-11.2,35.5*,-5.8,-1.3,4.8
CCc1ccc(C2=NN(CCC(=O)NCCc3ccccc3)C(=O)CC2)cc1,nt,1.2,nt,nt,-17.9
CN1C(=O)/C(=C/c2ccc(OCc3ccc(F)cc3)cc2)N(C)C1=S,-0.8,nt,nt,-4.2,nt
COc1cc(Cl)c(CN2CCCC(CO)(Cc3ccccc3F)C2)cc1OC (stereo not drawn),-12.6,1.2,1.4,2.8,1.4
COc1ccc(N(CC(=O)Nc2c(C)n(C)n(-c3ccccc3)c2=O)S(=O)(=O)c2ccc(C)cc2)cc1OC,-2.4,2.0,34.6*,-1.5,8.1
CC(C)(C)CC(=O)Nc1nnc(SCC(=O)N2CCCCC2)s1,2.2,0.2,-6.7,-3.0,31.9*
Cc1nc2ncnn2c(N2CCN(c3cccc(C(F)(F)F)c3)CC2)c1C,-6.5,nt,nt,2.0,nt
CCc1ccc(CNC(=O)CN2C(=O)C3CCCCN3c3ccc(C(=O)N4CCCC4)cc32)cc1 (stereo not drawn),nt,-0.8,nt,nt,-1.6
SMILES,D2 PAM-1,D2 ag-1,D2 antag,D2 ag-2,D2 PAM-2
Cc1cccc(N2CCN(S(=O)(=O)c3ccc4c(c3)C(C(C)C)C(=O)N4)CC2)c1C (stereo not drawn),nt,0.3,nt,nt,2.2
COc1ccc(-c2cc(C(F)(F)F)n3nc(C(=O)NCc4ccco4)cc3n2)cc1,-8.0,0.3,13.7,-2.4,16.2
CCOc1ccccc1/C=N/NC(=O)C[n+]1ccccc1,-19.1,-0.6,33.2*,-4.9,-16.5
CC(=O)NCCc1ccc(C(=O)COC(=O)c2cc(C)oc2C)cc1,2.8,nt,nt,-0.1,nt
CN(C)CCOC(c1ccccc1)c1ccccc1,-11.4,1.9,-12.6,-5.8,-12.0
CCc1cccc(NC(=O)C2CCN(S(=O)(=O)c3ccc4c(c3)CC(C)N4C(C)=O)CC2)c1 (stereo not drawn),-1.5,0.1,70.1*,-4.9,8.8
